# 697 NFkB inh: lowers PMA/ionomycin-induced NF-kB signal in 697 B cells. 697 B-cell NF-kB luciferase reporter, 16 h. inhibition, % at 4 µM. 0.33% of 330,000 active; in the data active = inhibition above about 35%
# Jurkat NFkB inh: inhibitors of the PMA/ionomycin-induced NF-kB reporter in Jurkat cells. PMA/ionomycin-induced NF-kB luciferase reporter, luminescence. inhibition, % at 4 µM. 0.53% of 330,000 active; in the data active = inhibition above about 50%
# Mdm2 MdmX PPI: human Mdm2/MdmX binding inhibition; O15151+Q00987; SaOS-2 split-luciferase Mdm2/MdmX complementation, luminescence; inhibition, % at 8 µM; 3% of 330,000 active;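 active = inhibition of at least 50% at 8 µM in the primary screen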
# Gli-Sufu antag: Gli-Sufu pathway antagonism. Sufu-KO-LIGHT fibroblasts, Gli luciferase reporter luminescence. inhibition, % at 5 µM. 0.74% of 340,000 active;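 active = inhibition above about 55%, limit read from the data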;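 also: 0% = DMSO-treated cells and 100% = wells with medium but no cells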
# Shn3 3UTR inh: Schnurri-3 reporter inhibition in Clone20 osteoblasts; Clone20 osteoblast Shn3 3'UTR firefly luciferase, 24 h; inhibition, % at 12.5 µM; 0.52% of 360,000 active; AID 588674;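 active = mean inhibition of at least 75% with every replicate also reaching 75%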;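 also: 0% = median of neutral control wells and 100% = pilot-screen positive control compound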
# Gli antag conf: Gli-SUFU antagonism confirmation, single concentration; inhibition, % at 5 µM; Sufu-KO-LIGHT cells, Gli luciferase reporter, luminescence; shares compounds with Gli-Sufu antag; 40% of 2,500 active; AID 602428;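 active = mean inhibition at 5 µM reaching about 45%, limit read from the data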;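 also: plate controls were DMSO-treated cells for no effect and wells lacking cells for full effect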
# SufuKO cytotox: counter-screen for Gli-SUFU antagonists: cytotoxicity. shares compounds with Gli-Sufu antag. Sufu-KO-LIGHT cells cytotoxicity, ATP luminescence. cytotoxicity, % at 5 µM. 32% of 2,500 active. AID 651994;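 active = mean cytotoxicity at 5 µM above about 25%, limit read from the data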;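 also: cells exposed to compound overnight for roughly 16 to 18 hours; plate controls were DMSO wells with cells for no effect and medium without cells for full effect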
# Wnt3a counter: Wnt3a reporter inhibition counter-screen; shares compounds with Gli-Sufu antag; Wnt-LIGHT cells, Wnt3a-driven luciferase reporter, luminescence; inhibition, % at 6.25 µM; 20% of 2,500 active; AID 651995;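 active = mean inhibition above about 25%, limit read from the data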
# Numbers without * were called inactive; x = no result given. Shown are actives, neighbours in structure and some others; about 3.8% of the full set was active somewhere.
SMILES,697 NFkB inh,Jurkat NFkB inh,Mdm2 MdmX PPI,Gli-Sufu antag,Shn3 3UTR inh,Gli antag conf,SufuKO cytotox,Wnt3a counter
CCc1cccc2c(C(=O)COC(=O)c3nn(C)c(=O)c4ccccc34)c[nH]c12,-12,-7,16,99*,-7,30,6,-86
COc1cccc2cc(C(=O)c3ccc([N+](=O)[O-])cc3)oc12,7,-40,3,-40,-134,x,x,x
CCc1ccccc1N(CC(=O)NC(C)c1ccccc1)S(C)(=O)=O (stereo not given),-7,-13,-17,4,-6,x,x,x
CCOc1ccc(S(=O)(=O)N2CCN(C(=O)c3cc(C4CC4)nn3-c3ccccc3)CC2)cc1,-4,12,46,0,-19,x,x,x
Cc1ccc(Cl)cc1S(=O)(=O)N1CCC(C(=O)NC2CCN(Cc3ccccc3)CC2)CC1,-34,44,32,53,40,24,7,-1
COc1cc2c3c(c1OC)C(=O)CC3CCCC2 (stereo not given),x,x,x,x,-2,x,x,x
CCn1c(=NC(=O)CS(=O)(=O)c2ccc(C)cc2)sc2cccc(OC)c21,-9,33,10,68*,78,61*,23,37*
COCCNc1nc2c(c(=O)n(C)c(=O)n2C)n1Cc1cccc(C(F)(F)F)c1,-10,12,7,68*,90*,71*,29*,28*
Cc1ccc(S(=O)(=O)c2nc(-c3ccco3)oc2NCC2CCCO2)cc1 (stereo not given),x,x,x,-6,-9,x,x,x
Cc1c(C(=O)Nc2nccs2)oc2ccc(Br)cc12,-124,-125,-124,-86,-48,x,x,x
C/C(=N/OC(=O)c1c(-c2ccccc2Cl)noc1C)c1cnccn1,-12,7,14,-1,6,x,x,x
O=C(CN1C(=O)/C(=C/c2ccccc2)SC1=S)NNC(=O)c1ccccc1O,3,11,7,6,-1,x,x,x
O=C(CSc1nc2ccccc2[nH]1)Nc1nc(-c2cccc(Br)c2)cs1,-12,0,-13,-7,-9,x,x,x
Nc1cc2nc[nH]c2cc1N,-9,0,11,63*,-11,9,5,-10
O=S1(=O)CC(c2ccccc2)=NN=C(c2ccccc2)C1,x,x,x,x,25,x,x,x
Cc1cc2c(cc1C)C(c1ccccc1F)CC(=O)N2 (stereo not given),-12,15,27,-2,13,x,x,x
S=C(Nc1ccccc1)N1CCC(Cc2ccccc2)CC1,-6,20,7,53,0,66*,27*,22
Cc1ccccc1N1C(=O)c2cccc([N+](=O)[O-])c2C1=O,x,x,x,65*,0,18,5,14
CC[C@]12c3[nH]c4ccc(Cl)cc4c3CCN1C(=O)[C@@H](CC(=O)NCCCn1ccnc1)C[C@@H]2C(=O)N1CCN(C(=O)c2ccco2)CC1,23,x,-8,3,7,x,x,x
COC(=O)/C(=N\Nc1ccc(Cl)cc1)Sc1nnc(-c2ccc(OC)cc2)n1C,6,0,5,80*,4,15,24,-16
CCCCc1nnc(NC(=O)CSCc2cc(=O)n3cc(C)sc3n2)s1,3,1,13,51,-16,14,10,-12
COc1ccc(C(=O)Nc2ccc(Cl)cc2C(=O)NCc2ccco2)cc1OC,-17,-19,16,12,10,x,x,x
COc1ccc(C2(O)CN(c3ccc(C)cc3)C3=[N+]2CCCC3)cc1 (stereo not given),7,-8,16,54,82,55*,33*,0
COc1ccc(NC(=S)N2CCC(Cc3ccccc3)CC2)cc1,21,-6,19,62*,32,45,10,13
COc1cnn(-c2cccc(C)c2)c(=O)c1Cl,13,-2,22,51,-20,23,3,-32
SMILES,697 NFkB inh,Jurkat NFkB inh,Mdm2 MdmX PPI,Gli-Sufu antag,Shn3 3UTR inh,Gli antag conf,SufuKO cytotox,Wnt3a counter
CCc1cc(C(=O)N2CCN(S(=O)(=O)c3cc(C)ccc3C)CC2)sc1C,-7,4,34,11,12,x,x,x
CCOC(=O)CN(C(=O)CSc1nnc(-c2cccc(OC)c2)o1)c1ccc(F)cc1,6,-5,18,99*,5,11,11,-36
CN1CCN(C(=S)NC(=O)c2ccc(C(C)(C)C)cc2)CC1,-22,20,-10,60*,-14,17,11,-63
COC(=O)Cc1[nH]n(-c2nc3ccccc3s2)c(=O)c1C(C)=Nc1ccc(Cl)cc1,-3,12,-22,86*,-21,93*,18,104*
CC(C)[C@H](NC(=O)c1ccccc1)C(=O)NCCc1ccccc1,8,-6,9,0,0,x,x,x
C=CCn1cccc(C(=O)Nc2ccc(F)cc2)c1=O,-56,-27,0,-35,-73,x,x,x
Cc1ccc(NC(=O)/C=C/c2ccco2)cc1S(=O)(=O)N1CCCCCC1,-24,6,38,77*,31,88*,9,-23
O=C1NC(Cc2ccc(O)cc2)c2nc3ccc(F)cc3c(=O)n2-c2cc(Cl)ccc21 (stereo not given),x,x,x,11,2,x,x,x
Nc1ccc(O)cc1C(=O)OCC(=O)c1ccc(C2CCCCC2)cc1,x,x,x,66*,24,66*,33*,29*
CCc1ccc(OCC(=O)N(CC)CC)cc1,11,1,9,-2,-15,x,x,x
Cc1nn(C)c(C)c1CN(C)C(=O)c1nn2c(c1Br)NC(c1cccs1)CC2C(F)(F)F (stereo not given),11,6,8,12,12,x,x,x
COc1ccc(S(=O)(=O)N2CCN(C(=O)Nc3ccccc3OC)CC2)cc1,-2,10,2,4,9,x,x,x
FC(F)(F)c1nc(N2CCCC2)ncc1-c1nnnn1-c1ccc(Cl)cc1,-41,7,30,54,57,54*,45*,20
COc1ccc(CN(C)CC(=O)Nc2cccc(S(=O)(=O)N3CCCC3)c2)cc1F,-2,-9,1,9,-26,x,x,x
N#CCC(=O)Nc1ccc(C(=O)NCc2ccccn2)cc1,-4,-2,-5,0,16,x,x,x
CCC(=O)/C=C1/Sc2ccccc2N1CC,14,8,2,5,14,x,x,x
O=C(Nc1nc(-c2cccs2)cs1)c1cccc(S(=O)(=O)N2CCCCCC2)c1,-31,-17,1,61*,59,58*,-5,-81
COc1ccc(/C=N\N2CCN(Cc3ccccc3Cl)CC2)cc1,3,-3,3,50,11,12,16,-27
COc1ccc(C(CNS(=O)(=O)c2ccc(C)cc2)N2CCN(C)CC2)cc1 (stereo not given),-6,-6,-1,-10,-26,x,x,x

# Bioassay records as filed in PubChem BioAssay.
